TLR4 MyD88 comp – inhibitors of TLR4-MyD88 association in cells, primary screen, cell-based, HeLa CL3-4, BLA complementation, FRET ratio. Toll-like receptor 4 (Homo sapiens) + Myeloid differentiation primary response protein …. HeLa CL3-4 TLR4/MyD88 BLA complementation. inhibition, % at 8.4 µM. actives 0.18% (n = 200,000). AID 861, 2007; in the data active = inhibition above about 25%;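 also: 0% = vehicle and 100% = reference inhibitor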
rCAG RNA binder – binders of r(CAG) RNA repeats, primary screen, biochemical, fluorescence. r(CAG) RNA repeat, TO-PRO-1 dye displacement fluorescence. inhibition, % at 3 µM. actives 1.3% (n = 370,000). AID 651821, 2012;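 active = inhibition above the plate cutoff, the mean of all test compounds on that plate plus 3 SD, cut at about 35% in these data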;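 also: 0% = DMSO alone and 100% = 100 µM mitoxantrone as full dye displacement; higher means more dye released from RNA so lower well fluorescence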
TLR9-MyD88 block – inhibitors of TLR9-MyD88 association in cells, primary screen, cell-based, CHO, BLA complementation, fluorescence. Toll-like receptor 9 (Homo sapiens) + Myeloid differentiation primary response protein …. CCF4 FRET ratio. inhibition, % at 4.98 µM. actives 0.21% (n = 340,000);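 active = inhibition above the mean over all tested compounds plus 3 SD, cut at about 21% in these data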;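 also: 0% = DMSO only wells and 100% = clavulanate BLA inhibitor control wells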
NOD2 RIPK2 PPI – NOD2-RIPK2 binding disruptors in cells, primary screen, fluorescence, CHO cells, BLA complementation. Receptor-interacting serine/threonine-protein kinase 2 (Homo sapiens), O43353. CCF4 ratio. inhibition, % at 4.98 µM. actives 0.38% (n = 360,000); in the data active = inhibition above about 21%;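 also: 0% = vehicle only and 100% = reference blocker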
ABHD5-PLIN5 inh – ABHD5-PLIN5 interaction inhibitors, primary screen, cell lysate, split luciferase complementation, luminescence; Perilipin-5 (Homo sapiens) + 1-acylglycerol-3-phosphate O-acyltransferase ABHD5 (Homo …; inhibition, % at 4 µM; Split G. princeps luciferase complementation, 4 h; AID 602281, 2012; actives 0.78% (n = 360,000);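 active = inhibition above the mean inhibition across every tested compound plus 3 SD, cut at about 22% in these data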;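 also: 0% = DMSO only wells and the 100% control is not disclosed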
Target sequence (Q00G26 whole entry, looked up): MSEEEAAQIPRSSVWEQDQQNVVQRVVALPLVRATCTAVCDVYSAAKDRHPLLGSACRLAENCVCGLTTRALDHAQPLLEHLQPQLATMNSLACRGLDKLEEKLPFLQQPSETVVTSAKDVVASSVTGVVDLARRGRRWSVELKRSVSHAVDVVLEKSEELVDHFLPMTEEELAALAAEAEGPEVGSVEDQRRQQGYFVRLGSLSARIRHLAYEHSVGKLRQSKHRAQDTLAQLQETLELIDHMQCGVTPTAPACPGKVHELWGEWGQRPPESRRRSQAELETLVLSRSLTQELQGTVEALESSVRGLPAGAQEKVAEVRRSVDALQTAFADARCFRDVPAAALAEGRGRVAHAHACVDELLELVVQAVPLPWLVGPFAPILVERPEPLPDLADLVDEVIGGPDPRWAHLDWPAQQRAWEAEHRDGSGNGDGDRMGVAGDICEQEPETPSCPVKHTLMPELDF
Target sequence (Q8WTS1 whole entry, looked up): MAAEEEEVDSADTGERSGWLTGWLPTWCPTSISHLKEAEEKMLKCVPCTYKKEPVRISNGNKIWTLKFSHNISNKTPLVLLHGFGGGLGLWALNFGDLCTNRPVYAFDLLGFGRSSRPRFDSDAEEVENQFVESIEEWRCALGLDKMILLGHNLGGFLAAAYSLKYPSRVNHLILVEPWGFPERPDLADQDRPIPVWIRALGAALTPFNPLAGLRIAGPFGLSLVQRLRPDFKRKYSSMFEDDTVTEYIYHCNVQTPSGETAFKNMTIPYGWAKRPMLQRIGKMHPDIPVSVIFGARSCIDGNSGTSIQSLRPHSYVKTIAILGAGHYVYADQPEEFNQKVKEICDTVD
PRMT1 FP inh – PRMT1 methyltransferase inhibitors, primary screen, biochemical, fluorescence polarization | inhibition, % at 2.79 µM | actives 1.3% (n = 370,000) | Protein arginine N-methyltransferase 1 (Homo sapiens), Q99873 | recombinant PRMT1, activity-based probe fluorescence polarization;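 active = inhibition above about 21% made by adding two undisclosed values, limit read from the data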
ABHD5-PLIN5 conf – ABHD5-PLIN5 interaction inhibitors, confirmation, biochemical, luminescence. shares compounds with ABHD5-PLIN5 inh. inhibition, % at 4 µM. actives 67% (n = 2,200); in the data active = inhibition above about 23%;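 also: 0% = DMSO vehicle wells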
HNF4 counter – HNF4 dimerization inhibitors, counter-screen for ABHD5-PLIN5 interaction inhibitor project, biochemical, split-luciferase complementation, luminescence. shares compounds with ABHD5-PLIN5 inh. inhibition, % at 4 µM. actives 77% (n = 2,200). AID 651674, 2012;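 active = mean inhibition across replicate wells exceeding the computed hit threshold, cut at about 13% in these data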;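 also: light from luciferase halves that rejoin when HNF4 fusion proteins dimerize; 0% = DMSO only wells and the 100% control is not given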
The depositor's hits bear a star; x = no result given. A selection: hits, their analogues and other compounds. The true share with any hit is near 3.3%.

SMILES	TLR4 MyD88 comp	rCAG RNA binder	TLR9-MyD88 block	NOD2 RIPK2 PPI	ABHD5-PLIN5 inh	PRMT1 FP inh	ABHD5-PLIN5 conf	HNF4 counter
COc1cc(/C=C2/CC/C(=C/c3ccc(O)c(OC)c3)C2=O)ccc1O	x	26	2	-10	24*	17	26*	32*
Cc1ccc(/C=C/C(=O)N2CC(=O)Nc3ccccc32)o1	-18	0	-9	-4	25*	15	20	30*
COc1ccc(OC)c(-c2nn(-c3ccccc3)cc2C(=O)NC2(C)CCS(=O)(=O)C2)c1 (configuration not stated)	x	4	5	-5	2	3	x	x
CCN1CCSc2ccc(C(=O)NCc3ccc(OC(C)C)cc3)cc21	x	4	-9	-26	1	11	x	x
COc1ccc(/C=C/C(=O)c2cc3cccc(OC)c3oc2=O)cc1	7	21	5	-1	37*	6	64*	53*
C=C1C(=O)[C@]23C[C@H]1CC[C@H]2[C@]1(C)[C@@H](OC(C)=O)CC[C@@](C)(C(=O)O)[C@H]1C[C@@H]3O	x	3	x	14	52*	9	53*	105*
Cc1cccc(N2CCN(C(=O)c3ccc(-n4cncn4)c([N+](=O)[O-])c3)CC2)c1C	x	-8	4	-3	-2	-1	x	x
COc1ccc(C2CC(c3cccs3)=NN2S(C)(=O)=O)cc1 (configuration not stated)	x	-2	9	-5	0	0	x	x
C=CCOc1cccc(/C=C\c2nc(O)c([N+](=O)[O-])c(=O)[nH]2)c1	x	7	-4	-15	46*	2	79*	69*
N=c1c(C(=O)NCc2ccco2)cc2c(=O)n3ccccc3nc2n1CC1CCCO1 (configuration not stated)	-3	6	-8	-6	28*	4	10	12
CC1(C)c2ccccc2N2CC(=O)N[C@@]21/C=C/C=C/c1ccccc1	x	-6	4	-1	34*	3	5	9
C/C=C\C(=O)Nc1cccc(C2=NOC3(C2)C[C@@H](C(N)=O)N(C(=O)c2ccc(OC)cc2)C3)c1 (some centres not stated)	x	1	x	x	x	-1	x	x
CCC(=O)Nc1cccc(C(=O)c2ccccc2)c1	0	3	-4	-8	3	-1	x	x
S=C(Nc1ccc(-c2nc3ccccc3[nH]2)cc1)Nc1cccnc1	x	9	-1	-4	-6	-1	x	x
NC(=O)c1ccccc1N/C=C/C(=O)c1ccc(Cl)cc1	-10	4	7	-9	2	-1	x	x
CCSc1nc2ccccc2n1C(=O)/C=C\c1ccc(OC)c(OC)c1	12	-4	-2	-4	40*	-2	77*	60*
COc1ccc(-c2csc(NC(=S)NC(=O)/C=C/c3ccco3)n2)cc1OC	-7	22	8	-4	3	1	x	x
CCOC(=O)C1=C(C)N=c2s/c(=C3\C(=O)Nc4ccccc43)c(=O)n2C1c1ccc2c(c1)OCO2 (configuration not stated)	1	33	5	2	27*	21	5	-14
Cc1ccccc1C(=O)NCC(=O)OC(C)C(=O)NCc1ccco1 (configuration not stated)	x	4	0	1	25*	-5	5	2
Cc1ccccc1NS(=O)(=O)c1c(C(=O)N2CCCCCC2)c(C)n(C)c1C	x	-4	-12	-8	2	-3	x	x
O=C1C(=Cc2ccco2)CCCC1=Cc1ccco1	x	22	-5	-3	39*	29*	53*	63*
CC(C)CNc1ncnc2c1ncn2[C@H]1CN(C2CCCC2)C[C@@H](CO)O1	x	0	x	4	-9	0	x	x

Source: PubChem BioAssay
